Compound activity: PubChem BioAssay, several laboratories
ALR H2O2 inh: inhibitors of human sulfhydryl oxidase ALR; P55789; inhibition, % (no concentration beside the values); purified ALR, DTT oxidation, H2O2 HRP-luminol luminescence; actives 3.8% (n = 290,000);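 active = mean replicate inhibition above about 79%, with every replicate also reaching it, limit read from the data; inconclusive = only one of the two criteria met; inactive = mean below limit and not every replicate reaching it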
Target sequence (P55789 whole entry, looked up): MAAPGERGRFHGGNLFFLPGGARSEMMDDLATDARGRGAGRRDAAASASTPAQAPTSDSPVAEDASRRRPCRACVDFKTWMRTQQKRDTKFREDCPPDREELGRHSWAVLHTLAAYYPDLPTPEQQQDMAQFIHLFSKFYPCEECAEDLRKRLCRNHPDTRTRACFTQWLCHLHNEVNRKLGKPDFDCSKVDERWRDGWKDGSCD
PfM18AAP inh: blocks P. falciparum M18 aspartyl aminopeptidase | inhibition, % at 7.35 µM | AID 1822 | recombinant PfM18AAP, H-Glu-NHMec fluorogenic cleavage | actives 1.2% (n = 290,000);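 active = inhibition above the campaign mean inhibition over all tested compounds plus 3 SD, cut at about 28% in these data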;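 also: 0% = plate median of test compound wells and 100% = 2 mM ZnCl2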
PHOSPHO1 block: blocks human PHOSPHO1 phosphatase activity; Q8TCT1; actives 1.1% (n = 290,000); recombinant PHOSPHO1, absorbance phosphatase assay; inhibition, % at 13.3 µM; in the data active = inhibition above about 60%
Target sequence (Q8TCT1 whole entry, looked up): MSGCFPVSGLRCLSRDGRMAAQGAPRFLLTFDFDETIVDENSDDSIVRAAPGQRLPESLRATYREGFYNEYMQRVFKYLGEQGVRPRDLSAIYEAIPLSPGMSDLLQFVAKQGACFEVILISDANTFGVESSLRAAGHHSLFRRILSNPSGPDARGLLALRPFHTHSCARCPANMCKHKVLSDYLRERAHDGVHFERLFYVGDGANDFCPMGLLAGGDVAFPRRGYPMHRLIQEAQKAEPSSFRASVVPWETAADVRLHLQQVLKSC
H9c2 protect: protects H9c2 cardiomyocytes from peroxide injury. actives 0.63% (n = 360,000). H2O2 injury protection, ATPLite, 2 h. protection from H2O2 cell death, % at 20 µM;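 active = compounds giving at least 50% protection of heart cells from peroxide-induced death in the single-dose screen, raw or plate-pattern-corrected value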;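 also: 0% = DMSO wells with peroxide and 100% = DMSO wells without peroxide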
PfG6PD inh: PfG6PD (Plasmodium falciparum) enzyme inhibition; inhibition, % at 20 µM; AID 504690; actives 0.78% (n = 350,000); PfGluPho enzyme, NADPH resazurin-diaphorase fluorescence;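 active = inhibition reaching at least a set limit at 20 µM in the primary screen, cut at about 59% in these data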;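 also: 0% = DMSO wells with substrate and 100% = DMSO wells lacking glucose-6-phosphate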
An asterisk follows results filed as active; ? = inconclusive; · = not tested or not shown. In the library only some 5.6% were active in any assay of this set; here they are far more common.

SMILES	ALR H2O2 inh	PfM18AAP inh	PHOSPHO1 block	H9c2 protect	PfG6PD inh
Nn1c(=O)c2ccccc2n2c(SCc3ccc(C(F)(F)F)cc3)nnc12	·	12	90*	-2	27
COc1ccccc1C1CC(c2cccs2)=Nc2ccccc2S1 (stereo not given)	-7	12	94*	0	21
CCn1c(CSc2nc3ccccc3s2)nnc1SCC(=O)c1ccc(O)cc1O	-6	10	83*	-1	2
O=C(CCC1CCCC1)NNC(=O)c1ccc(F)cc1	8	·	·	-3	13
CCOC(=O)C(=O)Nc1ccccc1C(N)=O	-9	6	-9	3	1
O=C(COc1ccc2c3c(c(=O)oc2c1)CCCC3)NCc1ccccn1	1	-3	-6	8	2
Cc1ccc(NC(=O)CSCC(=O)O)cc1	98*	2	26	0	-12
CC1Cc2ccccc2N1C(=O)c1cc2c(=O)n3ccccc3nc2n1C (stereo not given)	3	5	26	66*	0
CC(C)Nc1ncnc2c1cnn2-c1ccccc1	·	-7	-12	-19	21
N#CCSc1ccccc1NC(=O)CN1C(=O)C2CC=CCC2C1=O (stereo not given)	·	·	·	5	14
CN(C)c1ccc(C=NNC(=O)c2cccnc2)cc1	·	·	·	-7	-6
CCc1nnc(NS(=O)(=O)c2ccc(NC(=O)c3cccc([N+](=O)[O-])c3)cc2)s1	3	-4	12	5	-24
O=C(CCNC(=O)c1ccccc1Cl)NCC(c1ccc(F)cc1)N1CCOCC1 (stereo not given)	1	·	·	-1	-13
COC(=O)c1c(NC(=O)C(=O)NCCCN2CCOCC2)sc2c1CCC2	44	1	32	2	3
O=c1c2ccccc2nc2n1CCc1ccc(Br)cc1-2	·	·	·	0	·
CCCS(=O)(=O)NC(=O)C1(C)CCN(C(=O)c2cc(C)oc2C)C1 (stereo not given)	·	·	·	4	·
COc1cc(/C=N/n2c(-c3n[nH]c4c3CCC4)n[nH]c2=S)cc(OC)c1O	95*	18	-64	-8	51
Cc1cc(Nc2n[nH]c(N)c2C#N)ccc1F	95*	14	46	0	-5
COC(=O)C1C(O)=C(C=Nc2ccccc2)C(=O)CC1(C)C (stereo not given)	100*	5	30	15	9
COC(=O)c1ccsc1NS(=O)(=O)c1ccccc1	80*	-12	19	4	18
COC1=C(OC)C(=O)C(CCCCCCCCCCO)=C(C)C1=O	·	3	28	-24	·
CCn1c(SCc2nc3ccccc3s2)nnc1-c1ccccc1	94*	-10	38	-3	18
COCCNC(=O)C(=O)N/N=C/c1cccs1	6	-4	65*	12	0
O=C(NCc1cccs1)c1nc2c(nnn2Cc2ccccc2Cl)c(=O)[nH]1	95*	-11	-3	-4	0
CN1CCN(c2ccccc2NC(=O)c2cccc([N+](=O)[O-])c2)CC1	·	-2	29	-1	0
SMILES	ALR H2O2 inh	PfM18AAP inh	PHOSPHO1 block	H9c2 protect	PfG6PD inh
O=C(Nc1ccccc1)NC1CCN(Cc2ccccc2)CC1	-15	5	37	4	7
Cc1[nH]c2ccccc2c1/C=C(\C#N)S(=O)(=O)c1ccccc1	97*	1	-7	-13	5
CCc1cc(C(=O)NNC(=S)NC(C)c2ccccc2)cs1 (stereo not given)	37	-8	65*	-15	-6
COc1cc(-c2nc(-c3ccccc3)c(-c3cccs3)[nH]2)cc(OC)c1O	98*	18	15	32	34
Cc1ccc(Cl)cc1NC(=O)C1CCCN(S(C)(=O)=O)C1 (stereo not given)	-1	-2	3	-1	-8
Cc1[nH]n(C)c(=O)c1C(=O)c1c(-c2ccccc2Cl)noc1C	85*	7	-6	10	13
O=C(CSc1nccc(=O)[nH]1)Nc1ccc(F)c([N+](=O)[O-])c1	0	-6	3	6	-20
Cc1ccc(-c2nc3ccccn3c2Nc2ccccc2)o1	99*	-47	-5	2	-2
O=C(/C=C/c1ccc(Br)cc1)NC(=S)NNC(=O)c1ccco1	99*	19	29	17	-62
COc1ccccc1Nc1nc(C)cs1	99*	1	56	-1	8
N#Cc1ccccc1NC(=O)COC(=O)/C=C/c1cn(-c2ccccc2)nc1-c1ccc(Cl)cc1	·	3	60*	17	2
COc1cnc(-c2ccccn2)nc1Oc1ccccc1Cl	98*	-4	22	-4	-3
CC(C)C1C(=O)N(Cc2cn(CCC3OCCCO3)nn2)CCS(=O)(=O)N1Cc1ccc(-c2ccc(Cl)c(Cl)c2)cc1 (stereo not given)	·	·	·	11	33
Oc1ccc2ccccc2c1C=NNc1ccccn1	·	·	·	33	-6
CN(C)C(=O)CSc1nc(-c2cccs2)c(-c2cccs2)[nH]1	99*	5	16	8	-8
CCn1c(C)c2c([n+]1CC)CC(C)(C)CC2=O	-7	4	91*	2	4
Cc1cc(C(=O)CSc2nnc(-c3ccncc3)n2-c2ccccc2)c(C)n1C	17	19	77*	9	15
CN(C)c1ccc(NC(=O)C[n+]2ccccc2)cc1	99*	13	35	0	9
CCS(=O)(=O)Nc1cc(C(=O)O)ccc1C	-4	1	11	5	5
O=C(COC(=O)Cc1ccccc1F)Nc1ccc(SC(F)F)cc1	20	-2	-7	-2	15
O=Nc1[nH]c(=O)c(/C=C(\O)c2ccccc2)nc1NO	67	9	42	0	-31
Cc1cc(Br)cc(C)c1OCCCCN(C)C	93*	18	22	5	-3
O=C(O)CSc1nc(SCc2ccccc2Cl)nc2c1CCCC2	95*	-6	3	5	-36
COc1ccccc1CNCC(=O)Nc1ccc(N2CCOCC2)cc1	99*	-7	-1	2	7
O=C(NCc1ccco1)c1ccc(-c2ccc(F)c(F)c2)c2ccoc12	·	·	·	-11	·
O=C(O)c1ccc(N/N=C/c2ccc3c(c2)OCO3)cc1	99*	13	-9	-7	7
COCCNC(=O)c1onc(CSc2ccc(C)c(C)c2)c1C(=O)O	90*	-8	7	7	-30
COc1cc(/C=C(\NC(C)=O)C(=O)O)cc(OC)c1OC	-13	1	29	-5	7
Cc1ccccc1NC(=S)N(CCN1CCCCCC1)Cc1cccs1	-4	3	24	-8	23
COc1cc(/C=N/NC(=O)c2nc3ccccn3c2C)cc(OC)c1O	99*	17	-29	4	16
